This is an account of results in PubChem BioAssay (Tox21).

Records with an inconclusive call do not appear. A call without a number means that no potency is given here. Calls of active or inactive are those of the source. Calls follow the shape of the full dose curve.
Also: nearly all actives have a fitted effect of over 45% in size.

One experiment is described as follows: p53 small molecule agonists, cell-based qHTS assay with human liver microsomes: qHTS cell viability counter screen (AID 1963579). As to conditions: p53RE-bla HCT-116 viability, ATP luminescence, 16 h, HLM; series mostly up to 66 µM. The gist of the method: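 Luminescent CellTiter-Glo read-out, 30 min at room temperature, gauged cytotoxicity in p53RE-bla cells exposed 16 h at 37 C to DMSO-dissolved compounds with metabolic activation by human liver microsomes and NADPH, each 0.5 mg/mL final.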
Take `c1ccc2c(c1)CCCC2`: the Potency entry was “inactive”.

`CC(=[OH+])/C=C(/C)[O-].CC(=[OH+])/C=C(\C)[O-].CC(=[OH+])/C=C(\C)[O-].[Al]`: the Potency entry is “inactive”.

Consider `Oc1ccccc1Cl`, for which the Potency result is “inactive”.

In the case of `O=[N+]([O-])c1ccc([As](=O)(O)O)cc1`, the Potency result was “inactive”.

For the molecule `C=CC1CC=CCC1` (stereo not drawn), the Potency entry is “inactive”.

In the case of `ClC1C(Cl)C(Cl)C(Cl)C(Cl)C1Cl` (stereo not drawn), the Potency result was “inactive”.

For `COC(=O)c1ccccc1C(=O)OC`, the Potency result is “inactive”.

For the molecule `Cc1ccccc1O`, the Potency entry was “inactive”.

On to `CCC12COCN1COC2`, for which the Potency result is “inactive”.

Turning to `CCOC(=O)CC(SP(=S)(OC)OC)C(=O)OCC` (stereo not drawn), the Potency result was “inactive”.

`COc1ccc2c(c1OC)C(=O)O[C@@H]2[C@H]1c2cc3c(cc2CCN1C)OCO3`: the Potency entry was “inactive”.

Regarding `C/C(=N\NC(=O)Nc1cc(F)cc(F)c1)c1ncccc1C(=O)O`, the Potency result was “inactive”.

Consider `C=CCOC(N)=O`, for which the Potency entry is “inactive”.

Take `COP(=O)(OC)C(O)C(Cl)(Cl)Cl` (stereo not drawn): the Potency entry is “inactive”.

Take `CN(C)N`: the Potency result is “inactive”.

`c1ccc(P(c2ccccc2)c2ccccc2)cc1`: the Potency result is “inactive”.

In the case of `c1ccc2c(c1)sc1ccccc12`, the Potency result is “inactive”.

As to `CCBr`, the Potency entry was “inactive”.

A further experiment is described as follows: p53 small molecule agonists, cell-based qHTS assay with rat liver microsomes: qHTS cell viability counter screen (AID 1963580). Particulars: p53RE-bla HCT-116 + rat microsomes, ATP viability, 16 h; series mostly up to 66 µM. The essentials:
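Luminescent ATP readout (CellTiter-Glo, 30 min at room temperature) reports viability of p53RE-bla HCT-116 cells after 16 h at 37 C with test compounds under metabolic activation by rat liver microsomes and NADPH at 0.5 mg/mL final each.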
`c1ccc2c(c1)CCCC2`: the Potency result was “inactive”.

For the molecule `CC(=[OH+])/C=C(/C)[O-].CC(=[OH+])/C=C(\C)[O-].CC(=[OH+])/C=C(\C)[O-].[Al]`, the Potency result is “inactive”.

As for `CCCCCCI`, the Potency entry was “inactive”.

On to `Oc1ccccc1Cl`, for which the Potency entry was “inactive”.

Consider `Oc1cc(Cl)ccc1Cl`, for which the Potency entry was “inactive”.

With `CC(C)(C)C(=O)Cl`, the Potency entry was “inactive”.

As to `NNC(=S)NN`, the Potency result is “inactive”.

As for `O=[N+]([O-])c1ccc([As](=O)(O)O)cc1`, the Potency result was “inactive”.

Consider `O=C(O)C(F)(F)C(F)(F)C(F)(F)C(F)(F)C(F)(F)C(F)(F)C(F)(F)C(F)(F)F`, for which the Potency result is “inactive”.

For the molecule `C=CC1CC=CCC1` (stereo not drawn), the Potency result was “inactive”.

Take `ClC1C(Cl)C(Cl)C(Cl)C(Cl)C1Cl` (stereo not drawn): the Potency result was “inactive”.

`Cc1cccc([N+](=O)[O-])c1`: the Potency entry was “inactive”.

As for `O=C(O)C1C2CCC(O2)C1C(=O)O` (stereo not drawn), the Potency entry was “inactive”.

On to `COC(=O)c1ccccc1C(=O)OC`, for which the Potency result was “inactive”.

On to `Cc1ccccc1O`, for which the Potency entry was “inactive”.

As to `CCC12COCN1COC2`, the Potency result is “inactive”.

Take `Cc1ccccc1CCl`: the Potency entry is “inactive”.

As to `N#Cc1cc([N+](=O)[O-])ccc1N`, the Potency result is “inactive”.

On to `O=Cc1ccc(Cl)cc1Cl`, for which the Potency entry is “inactive”.

As for `CCOC(=O)CC(SP(=S)(OC)OC)C(=O)OCC` (stereo not drawn), the Potency result is “inactive”.

Turning to `NCC(O)c1ccc(O)cc1` (stereo not drawn), the Potency entry is “inactive”.

As for `COc1ccc2c(c1OC)C(=O)O[C@@H]2[C@H]1c2cc3c(cc2CCN1C)OCO3`, the Potency result is “inactive”.

On to `CC(C)(c1ccc(OCC2CO2)cc1)c1ccc(OCC2CO2)cc1` (stereo not drawn), for which the Potency entry is “inactive”.

As for `C=CCCl`, the Potency entry was “inactive”.

With `C/C(=N\NC(=O)Nc1cc(F)cc(F)c1)c1ncccc1C(=O)O`, the Potency result is “inactive”.

Turning to `C=CCOC(N)=O`, the Potency result is “inactive”.

In the case of `COC(=O)NC(=S)Nc1ccccc1NC(=S)NC(=O)OC`, the Potency result was “inactive”.

Turning to `Cc1ccc2c(c1N)C(=O)c1ccccc1C2=O`, the Potency result is “inactive”.

As for `COP(=O)(OC)C(O)C(Cl)(Cl)Cl` (stereo not drawn), the Potency entry was “inactive”.

As for `CN(C)N`, the Potency result is “inactive”.

Regarding `O=C(O)C(Br)Br`, the Potency result is “inactive”.

For `c1ccc(P(c2ccccc2)c2ccccc2)cc1`, the Potency result is “inactive”.

On to `CN(C)CCC#N`, for which the Potency entry was “inactive”.

As to `c1ccc2c(c1)sc1ccccc12`, the Potency result was “inactive”.

Take `CCBr`: the Potency entry is “inactive”.
